# Compounds with a hit are over-represented: about 5.7% of the library has one in this group of screens.
# hgDAF-12 ag = hgDAF-12 agonism, primary luciferase screen; HEK293 GAL4-hgDAF12 UAS-luciferase reporter, agonist luminescence; normalized to butyrate control; 370,000 compounds, 1.8% hits; AID 687014; activation, % at 6.8 µM;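 active = activation above a cutoff set at the mean of all screened compounds plus 3 SD, cut at about 10% in these data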;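 also: 0% = DMSO wells and 100% = sodium butyrate wells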
# hcDAF-12 act = activators of H. contortus DAF-12 nuclear receptor | activation, % at 6.8 µM | AID 652067 | HEK293 hcDAF-12 lit1-tk-luc reporter, luminescence; 0% DMSO, 100% Δ7-dafachronic acid | 370,000 compounds, 1.4% hits;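 active = activation above the mean of all tested compounds plus 3 SD, cut at about 5.5% in these data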;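 also: 100% = response to 3 µM Δ7-dafachronic acid high control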
# AHR act = activates the human aryl hydrocarbon receptor | 320,000 compounds, 2.5% hits | P35869 | AHR-responsive luciferase reporter cells, luminescence | activation, % at 5 µM; in the data active = activation above about 47%;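 also: 0% = vehicle wells and 100% = reference agonist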
# DAX1 inh-1 = inhibitors of human orphan nuclear receptor DAX1 (NR0B1). P51843. HEK293 Gal4-DAX1 luciferase reporter, luminescence. inhibition, % at 6.75 µM. 340,000 compounds, 0.99% hits. AID 504766;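 active = inhibition above the mean over all tested compounds plus 3 SD, cut at about 4.2% in these data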;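 also: 0% = DAX1-transfected cells with DMSO and 100% = empty-vector control cells with DMSO; inhibition shows as a rise in luminescence from relieved DAX1 repression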
# Target sequence (P51843 207-470 limits assumed): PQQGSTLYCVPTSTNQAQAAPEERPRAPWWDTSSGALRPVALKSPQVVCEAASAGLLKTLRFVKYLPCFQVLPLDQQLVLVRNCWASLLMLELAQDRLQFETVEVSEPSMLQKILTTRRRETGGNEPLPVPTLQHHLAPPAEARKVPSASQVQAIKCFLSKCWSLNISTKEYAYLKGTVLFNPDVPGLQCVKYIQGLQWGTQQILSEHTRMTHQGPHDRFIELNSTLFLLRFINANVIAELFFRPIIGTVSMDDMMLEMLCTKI
# ssDAF-12 act = activators of S. stercoralis DAF-12 nuclear receptor | HEK293 ssDAF-12/GRIP1 lit1-tk-luc reporter, luminescence; % of 3 µM dafachronic acid response | activation, % at 6.8 µM | 370,000 compounds, 1% hits | AID 652126;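 active = activation above the mean over all tested compounds plus 3 SD, cut at about 0.9% in these data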;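 also: 0% = DMSO-only wells and 100% = 3 µM delta7-dafachronic acid wells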
# DAX1 inh-2 = blocks DAX1 repression of SF-1 activated StAR promoter | 370,000 compounds, 1.1% hits | HEK293T StAR-luciferase reporter, SF-1/DAX-1 repression relief | inhibition, % at 6.8 µM;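 active = inhibition above the mean over all tested compounds plus 3 SD, cut at about 3.6% in these data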;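 also: 0% = DAX-1 cells with DMSO and 100% = cells lacking DAX-1 with DMSO; higher inhibition means more luminescence from relief of DAX-1 repression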
# Numbers without * were called inactive; . = no result shown.
SMILES,hgDAF-12 ag,hcDAF-12 act,AHR act,DAX1 inh-1,ssDAF-12 act,DAX1 inh-2
O=C(NCC(=O)N1CCN(c2ccccc2)CC1)c1ccc(Cl)cc1,-3,-2,5,4.9*,-1,0
NNc1nc(Nc2ccc([N+](=O)[O-])cc2)nc(N2CCCCCC2)n1,0,-2,68*,2,-2,-1
Cc1ccc2[nH]c(CNC(=O)c3ccc(F)cc3)cc2c1,-1,1,65*,1,1.0*,1
Clc1cccc(-c2csc(Nc3cccnc3)n2)c1,5,5.8*,41,1,0,0
O=C(NNc1nc2c(F)cc(F)cc2s1)C1=COCCO1,6,0,3,5.6*,-1,0
O=C(COC(=O)c1ccccc1SCC(=O)NC1CCS(=O)(=O)C1)NC1CCS(=O)(=O)C1 (configuration not stated),-1,1,0,1,-1,0
CCOC(=O)CCc1c(C)nc(SCC(=O)O)c(C#N)c1C,-1,-1,4,0,-1,-1
COc1ccccc1-c1nc(=S)c(C(C)=O)c(C)[nH]1,0,-1,54*,.,-1,0
CCC(=O)Nc1ccc(Br)cn1,-2,-1,0,0,-1,0
CCn1c(SCC(=O)Nc2ccc(F)cc2)nnc1-c1cnccn1,-1,-2,5,0,-1,-2
C=CCN1C(=O)[C@@H](CC(=O)NCc2cccc3ccccc23)[C@]2(C(=O)OCC)CCCCC/C=C/12,-2,1,.,.,-1,-1
Nc1ccc2nc(-c3cccc(-c4nc5ccc(N)cc5[nH]4)c3)[nH]c2c1,-1,-2,7,-1,-1,0
CCc1ccc(NC(=O)c2cc(C)no2)cc1,5,1,1,4.4*,-1,0
O=C(O)C1CCN(C(=O)c2ccccc2N2C(=O)[C@@H]3Cc4c([nH]c5ccccc45)C(c4cccc(Cl)c4)N3C2=O)CC1 (some centres not stated),3,5.6*,16,2,1.0*,-1
COc1ccccc1Nc1nc(N)nc(CN2CCOCC2)n1,1,-1,14,1,-2,0
Cc1cc(C2=NNC(=NC3CCCCC3)SC2)c(C)n1-c1c(C)n(C)n(-c2ccccc2)c1=O,-1,1,1,0,-2,-1
CCOc1ccc(CNS(=O)(=O)c2ccc(-c3ccc(=O)[nH]n3)o2)cc1OC,2,-2,0,0,-1,1
CC(=O)NC(=S)Nc1ccccc1C(=O)NC1CCCCC1,3,-1,-5,0,3.9*,1
COc1ccc(/C=C/C(=O)Nc2cc(=O)n(C)c(=O)n2C)cc1,6,3,47*,2,-1,1
COc1ccc(CCNC(=O)c2[nH]c(C)c(C(C)=O)c2C)cc1OC,-2,-2,74*,2,-1,1
COc1c(C)cccc1C(=O)Nc1ccc(CN2CCOCC2)cc1,7,6.0*,5,4,-1,4
Cc1n[nH]c(C)c1S(=O)(=O)N1CCCC(C(=O)N2CCc3ccccc32)C1 (configuration not stated),0,2,12,-1,1.9*,0
Cc1ccc(C)c(C(=O)CCC(=O)Nc2ccc(N3CCN(C)CC3)cc2C)c1,3,0,1,0,-2,-2
Oc1ccccc1Nc1nc(-c2ccccc2O)nc2ccccc12,2,2,.,1,-2,-1
O=C(Nc1ccc(OCc2ccccc2)cc1)c1cccs1,9,2,-3,5.1*,-1,2
SMILES,hgDAF-12 ag,hcDAF-12 act,AHR act,DAX1 inh-1,ssDAF-12 act,DAX1 inh-2
Cc1nc(NC(=O)/C=C/c2ccccc2)sc1C(=O)N(C)C,10*,4,3,0,-1,1
Cn1c(-c2ccsc2)c(-c2cccs2)c2cc(-c3ccc4cc[nH]c4c3)ccc21,1,0,66*,2,-1,0
O=C(O)CCn1c2ccccc2c2nc3ccccc3nc21,2,2,60*,0,-1,0
COc1ccc(CCNC(=O)COC(=O)C2CC2)cc1OC,-1,1,0,0,-1,1
COc1ccc(-c2ccc3c(n2)CCCN3Cc2ccccc2C(F)(F)F)cc1,8,2,.,.,-1,4.2*
CC(C)/C(=N\NS(=O)(=O)c1ccc(Br)cc1)c1cccs1,1,-1,-1,1,-1,0
O=C(NCCN1CCCC(O)C1)c1cc(COc2cccc(C(F)(F)F)c2)on1 (configuration not stated),3,0,.,1,0,1
CNC(=S)N/N=C1\CC(c2ccccc2)Oc2ccccc21 (configuration not stated),-2,-2,4,0,-1,-1
COc1ccc(-c2cc(=O)oc3cc(OC(C)C(=O)NCc4ccccn4)ccc23)cc1 (configuration not stated),-6,3,0,3,-1,-1
O=C(CN1C(=O)C2CC=CCC2C1=O)Nc1nc2ccccc2[nH]1 (configuration not stated),2,1,19,5.4*,0,0
COc1cccc2cc(-c3nc(-c4cccs4)cs3)c(=O)oc12,9,4,48*,1,0,3
COc1cc(NC(=O)c2cccs2)c(OC)cc1NC(=O)c1cccs1,.,.,57*,0,.,.
COc1cccc(/C=N/Nc2nnc(C)n2N)c1OCc1ccccc1Cl,-5,0,57*,-1,-1,-2
COC(=O)c1[nH]c2c(c1C)C(=O)CC(c1ccccc1)C2 (configuration not stated),-4,0,11,1,0,0
CC1(C(=O)NS(=O)(=O)c2ccc(Cl)s2)CCN1C(=O)c1ccc(C2CCCCC2)cc1 (configuration not stated),-2,0,.,.,-1,0
O=C(Nc1sc2c(c1-c1nc3ccccc3s1)CCNC2)C(F)F,2,3,.,.,0,.
O=C(Nc1ccc2nsnc2c1)NC1CCCCC1,12*,3,5,3,0,2
CC(=O)Nc1ccnc(-c2cccnc2)n1,3,0,3,1,-1,0
CCN(C(=O)CSc1n[nH]c(-c2ccc(OC)cc2)n1)c1c(N)n(Cc2ccccc2)c(=O)[nH]c1=O,1,2,.,1,-1,0
CCNC(=S)N1CCNC(=O)C1CC(=O)OC (configuration not stated),-10,-5,2,-1,-3,-2
COCCn1c(C)cc(C(=O)COC(=O)c2ccc(Br)o2)c1C,1,1,2,5.4*,-1,1
COc1ccc(C2/C=C\CNCC(=O)N2Cc2ccc(F)cc2)cc1 (configuration not stated),0,0,1,0,-1,0
Cc1ccsc1C=Nn1c(-c2n[nH]c3c2CCC3)n[nH]c1=S,0,0,.,.,-1,0
